# Most compounds without a hit are left out; they make up all but 8.9% or so of the library.
# KB-V1 MDR tox: qHTS assay for MDR1-selective chemotherapeutics: Primary screen using the drug-selected MDR subline cells KB-V1; AID 1347076, 2019; 400,000 compounds, 3.4% hits; Potency, µM (titrated, usually from 46.1 µM), most hits filed as cytotoxic; KB-V1 MDR cells viability, CellTiter-Glo, 72 h; further: potency means the concentration at half of the fitted maximal effect; on the % scale 0 is the no-effect control and ±100 the full control effect; nearly all actives have a fitted effect of over 60% in size
#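 KB-V1 cells (P-gp-expressing MDR subline of KB-3-1) in phenol-red-free DMEM with 10% FBS were exposed to library compounds over a concentration series for 72 h at 37 degrees C. Viability read by CellTiter-Glo luminescence; concentration-effect curves fitted after normalization.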
# MCF10A rerep: A quantitative high throughput screen for small molecules that induce DNA re-replication in MCF 10a normal breast cells; MCF 10A DNA re-replication, Hoechst nuclear intensity, 48 h; Potency, µM (doses to about 46.1 µM), inactives show at the top dose activity, positive = re-replication, most hits filed as activators; 350,000 compounds, 2.9% hits; AID 624296, 2012; further: potency means the concentration at half of the fitted maximal effect; % of control where 0% means no effect; nearly all actives have a fitted effect of over 50% in size
# SW480 rerep: A quantitative high throughput screen for small molecules that induce DNA re-replication in SW480 colon adenocarcinoma cells; 340,000 compounds, 1.8% hits; SW480 DNA re-replication, Hoechst DNA content imaging, 48 h; Potency, µM (series often up to 46.1 µM), for inactives: at the top dose re-replication activation, most hits filed as activators; further: potency means the concentration at half of the fitted maximal effect; % of control where 0% means no effect; nearly all actives have a fitted effect of over 55% in size
#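 DNA re-replication was detected as more nuclei of elevated Hoechst intensity after 48 hr exposure to compound (23 nL pinned per well of 250 cells).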
# DRD3 agonist: qHTS of D3 Dopamine Receptor Agonist: qHTS; D(3) dopamine receptor (Homo sapiens), P35462; D3R DiscoveRx beta-arrestin cells, luminescence, 90 min; max activation, %; 410,000 compounds, 0.58% hits; AID 652048, 2013; in the data active means max activation above about 30%; further: 0% is about no effect
# Target sequence (P35462 whole entry, looked up): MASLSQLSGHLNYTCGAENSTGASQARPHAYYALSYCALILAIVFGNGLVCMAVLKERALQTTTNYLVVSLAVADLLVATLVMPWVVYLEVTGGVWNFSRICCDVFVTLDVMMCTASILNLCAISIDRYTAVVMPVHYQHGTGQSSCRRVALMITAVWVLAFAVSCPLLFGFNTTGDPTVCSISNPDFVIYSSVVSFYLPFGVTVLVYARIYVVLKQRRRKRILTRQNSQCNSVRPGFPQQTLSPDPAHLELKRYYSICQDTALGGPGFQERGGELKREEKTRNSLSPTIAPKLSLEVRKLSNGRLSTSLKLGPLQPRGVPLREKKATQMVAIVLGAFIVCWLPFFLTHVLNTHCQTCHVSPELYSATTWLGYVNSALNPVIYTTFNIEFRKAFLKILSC
#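 Cells at 1500/well, incubated overnight, then treated with pinned compounds (dopamine as control) for 90 min at 37 degrees C. DiscoveRx reagent added for 30 - 60 minutes at room temperature; luminescence read.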
# KB-3-1 cytotox: qHTS assay for MDR1-selective chemotherapeutics: Primary screen using the parental adenocarcinoma cell KB-3-1; KB-3-1 viability, CellTiter-Glo ATP luminescence, 72 h; Potency, µM (highest dose often 46.1 µM), hits mostly cytotoxic; 400,000 compounds, 1.4% hits; AID 1347075, 2019; further: potency means the concentration at half of the fitted maximal effect; on the % scale 0 is the no-effect control and ±100 the full control effect; nearly all actives have a fitted effect of over 60% in size
#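 Screening of KB-3-1 cells (DMEM, 10% FBS, phenol-red free) ran from lowest to highest compound concentration; after 72 h at 37 °C viability was read luminescently and curves fitted.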
# D3 antag: qHTS of D3 Dopamine Receptor Antagonist: qHTS. max response, negative = inhibition, %. 360,000 compounds, 2.5% hits. D(3) dopamine receptor (Homo sapiens), P35462. D3R cells, DiscoveRx beta-arrestin luminescence, antagonist mode; hits give low values. AID 652054, 2013; in the data active means max response below about -50%; inconclusive means no clear call, values can overlap the other calls; further: on the % scale 0 is the no-effect control and ±100 the full control effect
#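 Cells expressing the human receptor were seeded at 1500 cells/well, incubated overnight at 37 degrees C in 5% CO2, then exposed to library compounds with dopamine controls for 90 minutes at 37 degrees C before luminescent detection.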
# * hit, by the source's call; i = inactive; ? = inconclusive; . = no result given; ! = a repeat was not active. Unless noted, the call rests on the fitted dose curve; in most records, active means well fitted curve in the direction sought with a large enough effect; inconclusive means small, poorly fitted or top-dose-only effect, or another doubt; inactive means no such curve, though single readings can be large; an effect the other way counts as inactive or inconclusive.
SMILES,KB-V1 MDR tox,MCF10A rerep,SW480 rerep,DRD3 agonist,KB-3-1 cytotox,D3 antag
Cc1ccc(Cn2nnc3c(=O)n(CC(=O)N4CCN(c5ccccc5)CC4)cnc32)cc1,5.2µM*,?,-9%,-12,i,-13
COc1ccc2oc(C(=O)N3CCN(C/C=C/c4ccccc4)CC3)c(C)c2c1,i,23µM*,3%,30*,i,0
CS/C(=N\S(=O)(=O)c1cccs1)Nc1ccc(Br)cc1F,?,23µM*!,0%,-5,i,14
Clc1ccccc1CN1CCc2nc(N3CCN(c4ncccn4)CC3)ncc2C1,18µM*,.,.,-10,?,.
CC1=CC(=O)C=C(C)C1=NOC(=O)c1cccc([N+](=O)[O-])c1,?,?,7%,8,i,-83*
COc1ccc(C=O)cc1COc1ccccc1F,?,14%,?,-3,i,7
CCCCN1CCc2c1nc1ccc(Br)cc1c2N,21µM*,5%,1%,-39,i,-84*
Cc1ccc(S(=O)(=O)N2CCC(C(=O)Nc3ccc(C)c(Cl)c3)CC2)cc1,.,.,.,8,.,.
COc1cc(OC)c(NC(=O)CC(C)S(=O)(=O)c2ccc3c(c2)NC(=O)CO3)cc1Cl (configuration not stated),?,.,.,11,i,.
CCOC(=O)Cn1nc(NC(=O)c2cc(OC)cc(OC)c2)cc1C,i,21µM*,-2%,7,i,3
CC(C)(C)N(Cc1ccccc1)C(=O)c1ccc(Br)o1,i,?,4%,0,i,-7
CCOc1cccc(OCCOCCN(C)Cc2ccccc2)c1,i,-2%,4%,-11,i,-64*
CCc1ccc2oc(C(=O)NCC(c3ccc(OC)cc3)N3CCCCC3)c(C)c2c1 (configuration not stated),?,11%,6%,-16,?,-77*
Cc1ccc(NS(=O)(=O)c2ccc(C)c(NC(=O)COc3ccccc3)c2)c(C)c1,21µM*,1%,-6%,-2,i,2
CCN(CC)S(=O)(=O)c1ccc(Cl)c(C(=O)NCC2CCCO2)c1 (configuration not stated),i,-2%,-8%,2,i,6
S=c1[nH]nc(-c2cccnc2)n1/N=C/c1cccs1,i,0%,-4%,3,i,-111*
CCCCc1c(-c2ccccc2OC)ncn1Cc1ccc(Cl)cc1,21µM*,.,.,4,?,8
CCOc1ccc(-n2cc(C(=O)Nc3ccccc3OCC)c3cc(OC)c(OC)cc3c2=O)cc1,i,.,.,-3,i,.
CC1(C)N=C(SCC(=O)Nc2ccccc2)C(c2ccc(Cl)cc2)=N1,?,?,-3%,6,i,63
COc1ccc(C(C)=O)cc1COc1ccc(-n2cnnn2)cc1,21µM*,7%,-5%,-11,i,-21
CC(=O)Nc1cc(-c2ccc(F)cc2)cn2c(-c3ccc(S(C)(=O)=O)cc3)cnc12,i,.,.,2,i,13
Cc1ccc(C)c(Nc2nc3c(S(=O)(=O)c4ccc(Br)cc4)nnn3c3ccsc23)c1,i,.,.,5,i,.
CCOC(=O)c1ccccc1NC(=O)CSc1nc2cn(CC)nc2c(=O)n1Cc1ccc(Cl)cc1,i,.,.,5,i,.
CCCOc1ccc(/C=N/Nc2ccc(C(=O)O)cc2)c(OCCC)c1,i,7.3µM*,?,10,i,33
Cc1cc(=O)[nH]c(N/N=C/c2ccccc2Cl)n1,i,?,11%,3,i,3
SMILES,KB-V1 MDR tox,MCF10A rerep,SW480 rerep,DRD3 agonist,KB-3-1 cytotox,D3 antag
Cc1ccc2nc(SC(C)C(=O)Nc3cccc([N+](=O)[O-])c3)[nH]c2c1 (configuration not stated),4.1µM*,3%,-6%,-11,?,0
COc1ccc(NC(=O)C(CC(C)C)NS(=O)(=O)c2ccc3c(c2)oc(=O)n3C)cc1Cl (configuration not stated),i,.,.,-14,i,.
Oc1ccc(CN2CCC(Cc3ccccc3)CC2)c2cccnc12,?,?,2.9µM*,-21,23µM*,-88*
COc1cccc(C(=O)N/N=C(\CC(C)C)c2ccccc2)c1,i,-3%,6%,0,i,-6
COc1cccc(C2=CC(c3cccs3)n3nnnc3N2)c1 (configuration not stated),?,4.1µM*,5.8µM*,-1,5.2µM*,-16
CCn1c(=O)c(=O)[nH]c2cc(C(=O)N3CCN(Cc4ccc5c(c4)OCO5)CC3)ccc21,i,5.2µM*,-33%,2,i,6
OCC1(Cc2ccc(Cl)cc2)CCN(CCCc2ccccc2)CC1,i,?,18µM*,7,i,-65*
CC(C)(C)c1cnnn1-c1ccc(/C=N/Nc2ccc([N+](=O)[O-])cc2)cc1,i,?,18µM*,-16,?,-57*
CC(C)[C@H](CO)Nc1nc(NCc2ccc(S(N)(=O)=O)cc2)c2ncn(C(C)C)c2n1,i,27%,18µM*,6,?,-26
CCN(c1ccccc1)S(=O)(=O)c1ccc(F)cc1,i,-4%,-10%,1,i,-53*
CCN(CC)CCSc1nnc2c3cc(F)ccc3n(CC)c2n1,?,.,.,-22,?,.
Cc1cc(C)cc(NC(=O)c2sc3nc(-c4ccccc4)cn3c2C)c1,.,.,.,-12,.,.
Cc1cc(C)nc(NC(=O)c2c(-c3ccccc3Cl)noc2C)c1,7.3µM*,?,?,6,i,-13
CCNC(=O)C1(C)CCCN1C(=O)c1cnc2ccccc2n1 (configuration not stated),i,.,.,-3,i,-58*
CC(=O)N1CCc2cc(Br)cc(S(=O)(=O)CCC(=O)N3CCN(c4ccccc4Cl)CC3)c21,i,.,.,-11,i,.
CN1CCc2c1nc1ccccc1c2N (tested in a mixture with another compound),i,6%,-4%,1,i,11
c1ccc(N2CCN(c3ncnc4c3oc3ccccc34)CC2)cc1,16µM*,3%,-3%,36*,i,90
COc1ccc(CCNC(=O)c2ccc3c(c2)N(Cc2ccc(F)cc2)C(=O)CS3)cc1OC,.,.,.,-19,.,.

# Compound activity as filed in PubChem.
